# Reference: PubChem BioAssay AID463173 (ICCB-Longwood Screening Facility, Harvard Medical School, 2010)
# The campaign covered roughly 52,000 compounds. About 1,700 (3.3%) were called active. Cut-off read from the data, not from the text of the source: active = survival mostly below about 52% (no sharp cut-off); inactive = mostly above about 56%. This excerpt belongs to a sample that is enriched for actives.
# Test system: Wild type
# Assay: growth inhibition of S. aureus wild type versus tarO mutant, primary screen, teichoic acid synthesis inhibitors, RN4220, OD600 (AID 463173)
# Details: S. aureus RN4220 wild type/DeltatarO growth, OD600, 18 h, stronger effect = lower value, screened at 18.75 µg/mL (by protocol)
row,Compound,survival
1,COc1ccc(-n2ccnc(NCc3cccs3)c2=O)cc1,-3% (active)
2,COc1ccc2c(c1)c1c(c(=O)n(Cc3ccccc3)c(=O)n1CC(=O)NCc1ccc(C)cc1)n2C,82% (inactive)
3,CCCCn1c(SCC(=O)c2ccccc2)nc2c(sc3ccccc32)c1=O,-1% (active)
4,Cc1cccc(CC(=O)NC2CC(=O)N(c3cccc(F)c3)C2)c1 (configuration not stated),60% (inactive)
5,COc1cc(C2NC(=O)NC(C)=C2C(=O)Nc2cc(C)cc(C)c2)ccc1O (configuration not stated),69% (inactive)
6,COc1cc(Cn2c(=O)sc3ccccc32)ccc1OC(C)C,41% (inactive)
7,Cc1ccc(C)n1-c1c(C(=O)NCC(C)c2ccccc2)sc2ncccc12 (configuration not stated),73% (inactive)
8,CC(C)(C)C1CCc2c(sc(NC(=O)c3ccc(Cl)cc3)c2C(=O)NCc2ccco2)C1 (configuration not stated),95% (inactive)
9,CCC(=O)Nc1nnc(SCCOC)s1,120% (inactive)
10,Cc1cccc(OCCCC(=O)Nc2sc3c(c2C(N)=O)CCC(C)C3)c1 (configuration not stated),88% (inactive)
11,O=C(CSc1nc(-c2ccco2)nc2cc(=O)[nH]n12)Nc1ccc(F)cc1,65% (inactive)
12,COCCNC(=O)Nc1ccc2c(c1)nc(C)n2C,87% (inactive)
13,Cc1cc(C)cc(-n2ccnc(NCCc3ccccc3)c2=O)c1,75% (inactive)
14,CCCCCNC(=O)CCCCCn1c(=O)[nH]c2ccsc2c1=O,62% (inactive)
15,CC1=C(c2ccc(C(C)C)cc2)S(=O)(=O)N=C1N1CCC(C(=O)NCc2ccccc2)CC1,-3% (active)
16,Cc1nc2c(C(=O)NCCc3ccc(Cl)cc3)cnn2c(C)c1Cc1ccc(F)cc1,73% (inactive)
17,O=C(C1CCC(Cn2c(=O)c3sccc3n(Cc3ccccc3)c2=O)CC1)N1CCOCC1 (configuration not stated),95% (inactive)
18,O=C1CC(c2ccccc2)Sc2ccccc2N1Cc1ccc(F)cc1 (configuration not stated),16% (active)
19,Cc1nc(-c2ccccc2)sc1CCNC(=O)C(=O)Nc1ccc(F)c(Cl)c1,1% (active)
20,O=C(Nc1noc2ccccc12)c1ccc(F)cc1,78% (inactive)
21,CCOc1ccc(N2CC(c3nc4ccccc4n3CCOc3ccc(CC)cc3)CC2=O)cc1 (configuration not stated),79% (inactive)
22,O=C(Nc1cccc(C(F)(F)F)c1)N1CC2CCCN2c2ccccc21 (configuration not stated),55% (inactive)
23,Cc1ccc(NC2=NCC(=O)N2C2CCCC2)cc1C,104% (inactive)
24,CCN(CCCNC(=O)CSc1cc(=O)n(C)c2ccccc12)c1ccccc1,77% (inactive)

row,Compound,survival
1,CCOC(=O)c1cnc2c(ccc3ccccc32)c1Nc1cccc(OC)c1,68% (inactive)
2,CCOc1ccccc1C(=O)N1CCc2cc(OC)c(OC)cc2C1COc1ccc2c(C)cc(=O)oc2c1 (configuration not stated),76% (inactive)
3,CCOc1ccc(-c2nc(-c3ccccc3)c(-c3ccccc3)[nH]2)cc1OCC,163% (inactive)
4,COc1ccc(-c2cn3c(n2)sc2cc(C(=O)NCCCN4CCCCC4)ccc23)cc1,81% (inactive)
5,CC(=O)N1N=C(c2ccccc2)CC1c1ccccc1 (configuration not stated),104% (inactive)
6,CCC/C(O)=C1\C(=O)CC(C)(C)CC1=Nc1ccncc1,115% (inactive)
7,COc1ccc(CCNC(=O)c2nc(SCc3ccc(F)cc3)ncc2Cl)cc1OC,86% (inactive)
8,CCOC(=O)c1c(-c2ccccc2)csc1NC(=O)c1cc(-c2cccc(OC)c2)on1,72% (inactive)
9,CCOC(=O)c1cnc2c(C)c(Cl)ccc2c1NCCc1ccccc1,-3% (active)
10,CCOc1ccc(NC(=O)CCSc2nc(-c3ccc4c(c3)OCO4)cc(C(F)(F)F)n2)cc1,72% (inactive)
11,COc1ccc(Cn2c(CO)cnc2SCC(=O)NCc2ccco2)cc1,-6% (active)
12,CCOC(=O)C1CCN(c2nc(-c3ccc(Br)cc3)nc3ccccc23)CC1,75% (inactive)
13,CC(Oc1ccccc1F)C(=O)N1CCC(c2nc3ccccc3o2)CC1 (configuration not stated),-18% (active)
14,COc1ccc(C(=O)NCC(c2ccco2)S(=O)(=O)c2ccccc2)cc1 (configuration not stated),-6% (active)
15,CCSc1nc(NC(C)=O)nn1C(C)=O,103% (inactive)
16,CC(C)c1ccccc1NC(=O)CC(C)(C)C,121% (inactive)
17,O=C(COCc1cc(-c2cccs2)on1)Nc1cccc(Cl)c1Cl,59% (inactive)
18,COc1ccc2cc3cc(C(=O)Nc4cc(C)c(Cl)cc4OC)oc3nc2c1,88% (inactive)
19,O=C(Nc1ccc(Br)cc1F)N1CCC(CN2CCc3ccccc3C2)CC1,63% (inactive)
20,CCc1nn2c(-c3ccccc3OC)ccnc2c1-c1ccccc1,-12% (active)
21,O=C(Nc1sc2c(c1C(=O)N1CCCCC1)CCCC2)c1ccccc1Cl,75% (inactive)
22,COC(=O)c1sc2cccc(F)c2c1S(=O)(=O)Nc1ccc(N(C)C)cc1,53% (inactive)
23,Cc1cc(C)c2c(NC(=O)c3ccccc3Cl)c(C(=O)Nc3ccc(C)c(C)c3)sc2n1,64% (inactive)
